# Assay outcomes deposited in PubChem BioAssay by National Center for Advancing Translational Sciences (NCATS).
# Only some compounds are listed: those with a hit (about 1.3% of all), similar ones and a draw of the others.
# KCNH2 3.1 inh = KCNH2 3.1 (human) potassium channel inhibition; activity change, % (tested at about 1.8 µM); U2OS KCNH2 3.1, thallium flux FluxOr; hits give low values; 340,000 compounds, 0.95% hits;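 active = maximum activity change below -70%; inconclusive = maximum activity change from -70% to -50%; inactive = maximum activity change above -50%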;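 also: thallium influx rate constant from kinetic fluorescence after stimulation buffer; % is scaled to controls: 0 for no effect and ±100 for the full control effect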
#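 Measured as rate of thallium-driven FluxOr signal in transduced U2OS cells carrying the 3.1 channel, read kinetically for 2 min upon stimulation; values are rate constants scaled to DMSO control wells.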
# TRPV1 potentiator = potentiators of human vanilloid receptor 1 (TRPV1); TRPV1-expressing cells, Fluo-8 calcium influx, capsaicin EC20 potentiation; potentiation, % at 8.33 µM; 320,000 compounds, 0.02% hits; AID 540277; in the data active = potentiation above about 80%; inconclusive = between about 30% and that limit; also: 0% is about no effect
# Target sequence (Q8NER1 whole entry, looked up): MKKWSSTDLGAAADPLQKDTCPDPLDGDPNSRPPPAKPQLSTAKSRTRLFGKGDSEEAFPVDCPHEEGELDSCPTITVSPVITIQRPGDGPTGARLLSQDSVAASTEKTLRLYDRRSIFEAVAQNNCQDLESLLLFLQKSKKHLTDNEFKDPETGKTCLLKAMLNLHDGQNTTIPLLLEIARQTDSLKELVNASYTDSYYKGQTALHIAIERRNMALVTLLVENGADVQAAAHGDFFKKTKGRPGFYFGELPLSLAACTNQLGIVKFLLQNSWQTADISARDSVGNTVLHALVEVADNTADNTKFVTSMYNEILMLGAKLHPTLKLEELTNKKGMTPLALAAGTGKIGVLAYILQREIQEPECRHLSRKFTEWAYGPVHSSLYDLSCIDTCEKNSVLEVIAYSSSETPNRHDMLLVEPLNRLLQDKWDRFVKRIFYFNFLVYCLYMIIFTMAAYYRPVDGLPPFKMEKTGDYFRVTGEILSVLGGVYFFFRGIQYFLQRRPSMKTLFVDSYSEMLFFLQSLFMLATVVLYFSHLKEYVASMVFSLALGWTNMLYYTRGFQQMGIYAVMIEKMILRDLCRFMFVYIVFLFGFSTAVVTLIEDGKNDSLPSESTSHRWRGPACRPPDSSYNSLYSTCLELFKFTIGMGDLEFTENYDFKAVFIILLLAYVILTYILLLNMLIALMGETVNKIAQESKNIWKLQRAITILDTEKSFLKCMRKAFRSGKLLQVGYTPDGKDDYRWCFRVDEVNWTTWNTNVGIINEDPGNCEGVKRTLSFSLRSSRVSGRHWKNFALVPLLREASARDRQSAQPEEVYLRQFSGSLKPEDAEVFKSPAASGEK
#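 TRPV1-expressing cells were cultured overnight at 35.5C and loaded with Fluo-8 calcium dye for 40 to 90 min at room temperature. After a 10 s baseline, compound was added and calcium influx was read kinetically for 3 min (ex 480/em 520 nm).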
# TRPV1 ag = agonists of human vanilloid receptor 1 (TRPV1); Q8NER1; TRPV1-expressing cells, Fluo-8 calcium influx, agonist mode; activation, % at 8.33 µM; 320,000 compounds, 0.19% hits; in the data active = activation above about 80%; inconclusive = between about 30% and that limit; also: 0% is about no effect
#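 Fluo-8 calcium influx in TRPV1-expressing cells, kinetic read (ex 480/em 520 nm). Compound added and read 3 min for agonist activity, followed by capsaicin at EC20 final and 2 min further read for enhancement.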
# KCNH2 WT inh = inhibitors of human wildtype KCNH2 potassium channel; AID 720551; activity change, % at 1.84 µM; 340,000 compounds, 0.37% hits; U2OS, BacMam KCNH2, thallium flux FluxOr; hits give low values;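 active = maximum activity change below -70%; inconclusive = maximum activity change between -70% and -50%; inactive = maximum activity change above -50%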; also: % is scaled to controls: 0 for no effect and ±100 for the full control effect
#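 U2OS cells transduced with wild-type KCNH2 virus are loaded with FluxOr dye for 45 min, and thallium flux is measured in kinetic reads before and after stimulation buffer. Rate constants are normalized to DMSO controls.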
# The depositor's hits bear a star; i = inactive; ? = inconclusive; . = no result given.
SMILES,KCNH2 3.1 inh,TRPV1 potentiator,TRPV1 ag,KCNH2 WT inh
CCC(=O)NC(c1ccc(OC)cc1)c1cc(Cl)c2cccnc2c1O (stereo unspecified),-31.4,9.4,84.3*,0.8
NS(=O)(=O)c1ccc(CCNCc2ccccc2OCc2ccc(F)cc2)cc1,-75.8*,-10.5,7.2,-32.9
CC(C)c1ccc(NC(=O)c2cc(S(=O)(=O)NCC3COc4ccccc4O3)ccc2F)cc1 (stereo unspecified),-71.7*,6.2,2.1,13.3
CCCCN1CC(=O)N2[C@H](c3ccc(Cl)cc3)[C@@H]3C(=O)N(CC)C(=O)[C@@H]3[C@]2(C)C1=O,-114.9*,-9.0,1.2,0.5
O=C(Nc1ccccc1N1CCN(C(=O)c2ccc(Cl)cc2)CC1)c1cc(Br)ccc1Cl,-101.4*,-10.1,5.3,-121.2*
COc1ccc(C(=O)NCC(=O)OCC(=O)NC2CCCCCC2)cc1OC,-0.2,.,.,15.0
COc1ccc(C2Nc3ccccc3C(=O)N2Cc2ccco2)cc1COc1ccc([N+](=O)[O-])cc1 (stereo unspecified),-80.2*,3.8,4.6,-31.1
Cc1cc(NC(=O)CN(C)CC(=O)Nc2ccc(Cl)c(C(F)(F)F)c2)no1,-2.4,-11.9,?,-6.7
COC(=O)c1[nH]c2ccc(Br)cc2c1NC(=O)C(C)N1CCN(C2CCCCC2)CC1 (stereo unspecified),-70.3*,-11.7,9.1,-72.5*
CCOC(=O)/C(C#N)=C1/C=CN(c2ccccc2)C=N1,3.8,-20.4,5.5,13.9
CN1C[C@@H]2C(c3ccc(C(F)(F)F)cc3)C3(c4cccnc4)CC2(C3)[C@H]1c1ccccc1 (stereo partly specified),-84.8*,-21.9,?,-7.8
Cc1nc(N)[nH]c(=O)c1CCCNc1ccc(CCC2(CCl)OCCO2)cc1,4.1,.,.,-4.7
COC(=O)[C@]1(Cc2ccccc2)N[C@H](CN(C)S(=O)(=O)c2ccc(-c3ccccc3)cc2)[C@@H]2C(=O)N(Cc3ccccc3)C(=O)[C@@H]21,-6.1,.,.,0.7
O=C1Nc2ccccc2CCC1Sc1nnc(-c2ccc(Cl)cc2)s1 (stereo unspecified),-72.1*,-5.7,14.9,6.2
Cc1ccc(N(CC(O)CN2CCCCC2)S(=O)(=O)c2ccccc2[N+](=O)[O-])cc1 (stereo unspecified),-3.7,4.8,0.2,7.5
Clc1cc(Cl)c(OCCCCn2cncn2)c(Cl)c1,9.8,13.7,14.3,-8.2
Cn1c(=O)c2ccccc2n2c(CCl)nnc12,-8.4,2.2,-0.5,2.3
Cc1ccc(C)c(OCCCN2CCNCC2)c1,-5.2,13.8,-2.9,5.8
Cc1ccc(NC(=O)OCc2cccs2)cc1,.,-6.2,?,.
COc1ccccc1N(CC(=O)N/N=C(\C)c1ccc(F)cc1)S(=O)(=O)c1ccccc1,-5.1,1.9,1.8,-1.5
CCOC(=O)c1cnc2c(CC)cccc2c1NCCCN1CCOCC1,-73.5*,-14.3,?,-4.8
CCCCCCCN1CCC(=O)N([C@H](CO)Cc2ccccc2)CC1,-108.6*,12.0,3.2,?
COC(=O)CCC(=O)OC1(C)C(=O)C=C2C=C(C3CC3)N(CCCOC(C)C)C=C2C1=O (stereo unspecified),-86.0*,-37.8,7.2,-11.7
COc1cc(C(=O)NCc2nc(C)cs2)ccc1OC1CCN(C(C)=O)CC1,-76.4*,1.9,0.4,-2.0
CN(C)CCCN(C(=O)CCOc1ccccc1)c1nc2c(F)cccc2s1,-11.6,-21.5,9.2,4.7
SMILES,KCNH2 3.1 inh,TRPV1 potentiator,TRPV1 ag,KCNH2 WT inh
Cc1ccc(-n2cc(CN3CCC(CO)(Cc4cccc(C(F)(F)F)c4)CC3)cn2)cc1,-98.7*,-3.6,13.8,-84.2*
COc1c(C)cc(S(=O)(=O)NCCN2CCOCC2)c(C)c1C,-3.1,15.7,1.5,5.2
O=C(COC(=O)CNC(=O)c1ccc(Cl)c([N+](=O)[O-])c1)NCC1CCCO1 (stereo unspecified),10.3,10.8,-2.4,-2.0
Cc1cc(N/N=C/c2ccccc2Br)nc2ccccc12,-82.4*,0.9,4.7,-20.7
Cc1ccc(NC(=O)CSc2nnc(-c3ccncc3)n2N)cc1C,-7.2,2.9,4.5,-204.3*
COc1ccc(C(=O)N(Cc2ccco2)Cc2cccs2)cc1,.,-1.1,13.6,.
Cc1ccc(/C=N/NC(=O)CN2CCN(Cc3ccccc3Cl)CC2)o1,8.2,2.7,2.5,11.2
OCc1c(OCc2cccc(F)c2)ccc2ccccc12,-81.5*,?,1.0,-2.8
Cc1ccc(C(=O)Nc2nc(-c3cccnc3)cs2)o1,3.4,-3.6,6.5,-0.1
CC(Sc1ccccc1)C(=O)NCCc1ccccc1 (stereo unspecified),10.9,-12.3,20.3,9.2
O=C(CN1CCN(CC(=O)Nc2ccc(OCc3ccccc3)cc2)CC1)Nc1ccc(F)cc1,-94.5*,.,.,-102.6*
COc1cc(OCc2ccc(C)cc2)ccc1CNC[C@H]1O[C@@H](n2cnc(C(N)=O)n2)[C@H](O)[C@@H]1O,11.7,.,.,4.8
